Assay outcomes from PubChem.
CHT allo act: CHT positive allosteric modulators, primary screen, cell-based, membrane potential dye, choline EC20; High affinity choline transporter 1 (Homo sapiens), Q9GZV3; CHT-expressing cells; stronger effect = higher value; LV-AA mutant CHT in HEK293 cells; B-score at 10 µM; 0.49% of 310,000 active; AID 488977, 2010;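 active means initial fluorescence not abnormally high and integrated response B-score, plate-corrected, over 3 SD above library mean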
PGE2 EP2 inh: human EP2 receptor antagonists, primary screen, TR-FRET cAMP, C6 glioma cells; inhibition, % at 25 µM; 0.52% of 260,000 active; AID 1422, 2008; C6 glioma cells expressing human EP2; cells stimulated with saturating PGE2; Prostaglandin E2 receptor EP2 subtype (Homo sapiens), P43116;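 active means percent inhibition above 40 after rounding to a whole number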;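 further: rat C6 glioma host cells with rolipram phosphodiesterase inhibitor present; the protocol text gives 20 µM as final concentration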
Target sequence (P43116 whole entry, looked up): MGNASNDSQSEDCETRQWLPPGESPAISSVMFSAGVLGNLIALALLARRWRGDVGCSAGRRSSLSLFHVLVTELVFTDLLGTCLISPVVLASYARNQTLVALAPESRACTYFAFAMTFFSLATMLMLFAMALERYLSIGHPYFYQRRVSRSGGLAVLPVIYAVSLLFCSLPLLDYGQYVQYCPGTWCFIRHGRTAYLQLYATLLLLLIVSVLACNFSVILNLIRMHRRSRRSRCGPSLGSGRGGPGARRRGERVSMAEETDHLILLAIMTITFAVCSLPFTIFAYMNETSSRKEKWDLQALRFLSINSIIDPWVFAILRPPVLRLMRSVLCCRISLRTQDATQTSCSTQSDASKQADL
CHT block: inhibitors of human choline transporter CHT. B-score at 10 µM. 0.86% of 310,000 active. CHT-expressing cells, membrane potential dye, choline response; stronger effect = lower value;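 active means B-score over 3 SD under the library average, and starting fluorescence ratio not unusually high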;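 further: choline stimulus applied at its EC90 after an EC20 pre-addition; B-score computed on integrated fluorescence ratio after choline addition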
EP2 modulator: EP2 receptor modulators, cAMP readout, primary screen, cell-based, HTRF cAMP, PGE2 stimulation; 0.83% of 260,000 active; induction, % at 25 µM; Prostaglandin E2 receptor EP2 subtype (Homo sapiens), P43116; EP2-expressing cells, cAMP HTRF FRET, PGE2 co-stimulation;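 active means compounds whose cAMP rise, as percent of the full-agonist control response, exceeds 60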;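 further: rat C6 glioma line stably carrying human EP2 under a CMV promoter; the protocol text gives 20 µM as final concentration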
CHT activ conf: CHT activators, confirmation, cell-based, membrane potential dye, duplicate. shares compounds with CHT allo act. CHT-expressing cells, membrane potential dye fluorescence (FDSS); % of choline EC20–EC90 response window; HEK293 expressing CHT LV-AA mutant; choline added at its EC20. activation, % at 10 µM. 91% of 2,500 active;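 active means primary screen active, with duplicate mean activation above negative control mean plus 3 SD, cut at about 11% in these data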
HEK293 MP dye: membrane potential response in parental HEK293 cells, counter-screen for CHT activator project, cell-based, membrane potential dye; ratio readout change at 10 µM, hits read low; shares compounds with CHT allo act; AID 623908, 2012; 62% of 2,500 active; membrane potential dye fluorescence (FDSS); measured after EC20 choline addition;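 active means duplicate-averaged ratio beyond 3 SD from buffer wells, up or down, though filed actives are nearly all decreases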
Each line names hits and unclear results; the compound was inactive in the other large screens (follow-up assays come after a bar, where shown). Hits are enriched below; roughly 2.1% of the tested compounds scored in any of these assays.

c1cncc(-c2nc(N3CCOCC3)c3ccccc3n2)c1	CHT allo act 8.1 | CHT activ conf 53 | HEK293 MP dye -49
CC(C)c1cccc(C(C)C)c1NC(=O)c1ccco1	none (no result: CHT allo act, CHT block)
CCOC(=O)C1=C(C)S/C(=C\N(C)C)C1=O	CHT allo act 11.1 | CHT activ conf 61.2 | HEK293 MP dye -54.3
O=C(NC1CCCCC1)C(c1ccc2ncccc2c1)N(Cc1ccc(F)cc1)C(=O)c1cccs1 (stereo unspecified)	none | CHT activ conf 30.6 | HEK293 MP dye inactive
Cc1ccc(Cl)cc1N1CCN(C(=O)C2CCC(=O)N(C3CCCCCC3)C2)CC1 (stereo unspecified)	CHT allo act 9.2 (no result: PGE2 EP2 inh, EP2 modulator) | CHT activ conf 24 | HEK293 MP dye inactive
Nc1cccc2nc3ccccc3cc12	CHT allo act 13 | CHT activ conf 27 | HEK293 MP dye -55
COc1ccc2cc(CN(Cc3cccnc3)S(=O)(=O)c3ccc(C)cc3)c(=O)[nH]c2c1	none (no result: CHT allo act, CHT block)
CCn1cc(C2=NCCO2)c2ccccc21	CHT allo act 9.38 | CHT activ conf 43.0 | HEK293 MP dye -43.6
CC[N+](CC)(CC)CCOc1cccc(OCC[N+](CC)(CC)CC)c1OCC[N+](CC)(CC)CC	CHT allo act 11 | CHT activ conf 72 | HEK293 MP dye -93
CCOC(=O)c1ccc(NC(=O)Nc2ccc(Cl)cn2)cc1	none
COCCCNc1cc(C)nc2ccccc12	none | CHT activ conf 56 | HEK293 MP dye -68
Cc1cccn2c(=O)c(C=O)c(N3CCN(C)CC3)nc12	CHT allo act 7.1 (no result: PGE2 EP2 inh, EP2 modulator) | CHT activ conf 71 | HEK293 MP dye -66
CCNC(=O)/C(C#N)=C/c1c(N2CCN(c3cccc(Cl)c3)CC2)nc2c(C)cccn2c1=O	none (no result: PGE2 EP2 inh, EP2 modulator)
NC1=NC[C@H](Cc2ccccc2)N1CC1CCCCC1	none (no result: EP2 modulator) | CHT activ conf 32.0 | HEK293 MP dye inactive
COCCNC(=O)C(c1ccncc1)N(C(=O)Cn1nnc2ccccc21)c1ccc(OC)cc1 (stereo unspecified)	none
C[C@H](Cn1nnc2ccccc21)NC(=O)c1cccc(N2CCCCS2(=O)=O)c1	none (no result: CHT allo act, CHT block)
OCCNc1nc(N2CCN(Cc3ccccc3)CC2)nc2ccccc12	none | CHT activ conf 59.5 | HEK293 MP dye -71.9
COc1ccc([N+](=O)[O-])cc1N(CC(O)CN(CC(C)C)CC(C)C)S(=O)(=O)c1ccccc1 (stereo unspecified)	CHT allo act 13 | CHT activ conf 42 | HEK293 MP dye inactive
CNC(=O)Cn1c(C)cc(=O)c2cccc(OC)c21	CHT allo act 13 | CHT activ conf 64.4 | HEK293 MP dye -89
COc1ccc(CN(Cc2cc3ccc(C)cc3[nH]c2=O)C(c2nnnn2C(C)(C)C)C(C)C)cc1 (stereo unspecified)	none (no result: CHT allo act, CHT block)
Cc1ccc(CNc2nc(C)nc3sc4c(c23)CCC4)cc1	none
Cc1cc(C)c2[nH]c(=O)c(C(c3nnnn3C(C)(C)C)N3CCN(c4ccccc4F)CC3)cc2c1 (stereo unspecified)	none (no result: CHT allo act, CHT block)
Cc1cc(N)c2ccccc2n1	CHT allo act 8 | CHT activ conf 65 | HEK293 MP dye -55
Nc1nc(SCC2CCCCC2[N+](=O)[O-])c2[nH]cnc2n1 (stereo unspecified)	none (no result: CHT allo act, CHT block)
COc1ccc(CCNC(=O)Cn2nc(-c3ccco3)cc(N)c2=O)cc1OC	none (no result: CHT allo act, CHT block)
O=C(CSc1nnc(-c2ccccc2)n1Cc1ccco1)N1CCOCC1	none (no result: CHT allo act, CHT block)
OCCNc1nc(-c2ccccc2)nc2ccccc12	none
Cc1ccccc1N=Cc1cc2c(cc1[N+](=O)[O-])OCO2	none
Cc1cc(NC(=O)c2ccc3c(c2)C(=O)N(C)C3=O)no1	none | CHT activ conf 44 | HEK293 MP dye -42
CCOC(=O)c1ccc2[nH]c3c(c2c1)CN(C)CC3	CHT allo act 6.8 | CHT activ conf 32 | HEK293 MP dye -43
CC1=C(C(=O)OC(C)C)C(c2ccccc2)NC(=O)N1C (stereo unspecified)	none (no result: PGE2 EP2 inh, EP2 modulator)
COC(=O)c1c(NC(C)=O)sc2c1CCN(Cc1ccccc1)C2	CHT allo act 7.25 (no result: PGE2 EP2 inh, EP2 modulator) | CHT activ conf 40.3 | HEK293 MP dye -66.3
COc1ccc(C(=O)C[n+]2ccc3ccccc3c2C)cc1	none | CHT activ conf 48 | HEK293 MP dye -32
CCc1ccc2nc(-c3ccccc3)nc(SCC(=O)NCCOC)c2c1	none (no result: CHT allo act, CHT block)
COc1cc(C2/C(=C(/O)c3ccccc3)C(=O)C(=O)N2CC#N)ccc1O (stereo unspecified)	none (no result: CHT allo act, CHT block)
C=CCn1c(=N)c(C#N)cc2c(=O)n3ccccc3nc21	none
OCCN(CCCn1c(C(F)(F)F)nc2ccccc21)c1nc(CN2CCCCC2)cs1	none (no result: PGE2 EP2 inh, EP2 modulator)
COc1cccc(C2(O)CCN(CCNC(=O)C3CCOCC3)CC2)c1	none (no result: CHT allo act, CHT block)
CCC1CCCCN1CCCNC(=O)C1CCN(Cc2nc(-c3ccc(Cl)cc3)oc2C)CC1 (stereo unspecified)	none (no result: PGE2 EP2 inh, EP2 modulator) | CHT activ conf 36.1 | HEK293 MP dye -29.6
COc1cccc(CN2CCN(C(=O)N3CCCCC3)[C@@H](C)C2)c1	none (no result: CHT allo act, PGE2 EP2 inh, CHT block)
Cc1cc(N2CCN(C)CC2)n2cc(-c3ccc(F)cc3)nc2n1	CHT allo act 6.86 | CHT activ conf 39.4 | HEK293 MP dye -63.8
O=C1NC2(CCN(Cc3cccc(F)c3)CC2)Oc2ccccc21	none (no result: CHT allo act, CHT block)
CCNC(=S)N(Cc1cccnc1)Cc1cc2c(C)ccc(C)c2[nH]c1=O	none (no result: CHT allo act, CHT block)
COc1ccc(N2C(=O)N(c3ccc(C)cc3)C3CS(=O)(=O)CC32)cc1 (stereo unspecified)	none (no result: CHT allo act, CHT block)
CCCCN(CCCC)C(=O)CN(C)S(=O)(=O)c1ccc2c(c1)n(C)c(=O)c(=O)n2C	none
Cn1ncc(C#N)c1/N=C/N(Cc1ccccc1)Cc1ccccc1	CHT allo act 16 | CHT activ conf 46 | HEK293 MP dye inactive
O=C(c1ccccc1F)C1CCCN(C(=O)c2n[nH]c3c2CCCC3)C1 (stereo unspecified)	none (no result: CHT allo act, CHT block)
COc1ccc(C(=O)c2c(N)sc3c2CCN(C)C3)cc1	CHT allo act 8.3 (no result: PGE2 EP2 inh, EP2 modulator) | CHT activ conf 41 | HEK293 MP dye -53
CCn1c2ccccc2c2cc(CNCc3ccc(OC)cc3OC)ccc21	CHT allo act 16 | CHT activ conf inactive | HEK293 MP dye inactive
c1ccc2c(N3CCOCC3)nc(N3CCOCC3)nc2c1	CHT allo act 12 | CHT activ conf 48 | HEK293 MP dye -86
COc1ccc(OC)c(C2C(C(=O)c3cc4ccccc4o3)=C(O)C(=O)N2c2cc(C)on2)c1 (stereo unspecified)	none | CHT activ conf 10.6 | HEK293 MP dye inactive
Nc1nc(N2CCOCC2)nc(N(c2ccccc2)c2ccccc2)n1	none
OCCNc1nc2ccccc2nc1NCCO	none
